# CD40 NFkB inh: inhibitors of CD40-induced NF-kB signaling, primary screen, BL2 cells, luciferase reporter, single point | CD40L-induced, 4 h | inhibition, % at 10 µM | hit rate 0.94% among 83,000 | AID 1053188, 2014;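 active = mean inhibition of at least 50% with a set share of replicates also reaching that level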;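 also: 0% = neutral control wells and 100% = IKK inhibitor VII at 50 µM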
# * hit, by the source's call; [ ] = dose if it differs, or a comment. This is one part of a sample in which hits are shown more often than they occur.
SMILES,CD40 NFkB inh
N#C[C@H]1[C@H](c2ccc(-c3ccccc3F)cc2)[C@H](CO)N1C(=O)Cc1ccccc1,5[25 µM]
CCCC(C)Sc1nc2c([nH]1)c(=S)n(C)c(=O)n2C (stereo not drawn),93*
COc1ccc(C(=O)NC2c3ccccc3-c3ccccc32)cc1,14
CC(=O)N(C(C)=O)c1ncnc2c1c(-c1ccc(Cl)cc1)nn2C(C)(C)C,55*
COc1ccc(S(=O)(=O)N(C)C[C@@H]2Oc3ccc(NC(=O)CCN4CCOCC4)cc3CC(=O)N([C@H](C)CO)C[C@H]2C)cc1,4[25 µM]
N#C[C@H]1[C@@H](c2ccc(-c3cccnc3)cc2)[C@@H](CO)N1C(=O)C1CCOCC1,2[25 µM]
COc1ccccc1C#Cc1ccc([C@H]2[C@@H](C#N)N(C(=O)C3CCC3)[C@@H]2CO)cc1,-7[25 µM]
CCOC(=O)CC(S(=O)(=O)c1ccccc1)S(=O)(=O)c1ccccc1,97*
COc1ccc(S(=O)(=O)Nc2ccc3c(c2)C(=O)N([C@@H](C)CO)C[C@H](C)[C@H](CN(C)Cc2ccncc2)OCCCC[C@H](C)O3)cc1,3
CCCNC(=O)C[C@H]1C[C@@H]2c3cc(NC(=O)COC)ccc3O[C@@H]2[C@H](CO)O1,5[25 µM]
COc1ccccc1S(=O)(=O)N(C)C[C@H]1OCc2ccccc2-c2c(n(C)c3ccccc23)C(=O)N([C@H](C)CO)C[C@@H]1C,18
COc1ccc(C(=O)N2CCOC2CNC(=O)C(=O)NCc2ccccn2)cc1 (stereo not drawn),0
COc1ccccc1C(=O)NCCC(=O)Nc1nc2ccccc2[nH]1,52*
CCCCN(C(=O)c1ccc(C)c(S(=O)(=O)N2CCOCC2)c1)c1c(N)n(CCCC)c(=O)[nH]c1=O,6
O=C1c2ccccc2-c2c1cccc2C(=O)N1CCOCC1,11
O=C(C1CCCC1)N1C[C@@H]2N[C@H](C1)C2c1ccc(-c2cccc(F)c2)cc1 (stereo partly drawn),8
CC(C)CC#Cc1ccc([C@@H]2[C@H]3CN(S(=O)(=O)c4cccc(F)c4)CC(=O)N3[C@H]2CO)cc1,17[25 µM]
COc1cccc(NC(=O)N2CC(=O)N3[C@H](CO)[C@@H](c4ccc(C#CC5CCCC5)cc4)[C@H]3C2)c1,-3
COCC(=O)N1[C@H](CO)[C@H]2c3ccccc3N(C(=O)c3cccnc3)C[C@H]21,0[25 µM]
C/C=C/c1ccc([C@H]2[C@@H](CO)N(C(=O)c3cnccn3)C23CN(C(=O)C2CCC2)C3)cc1,-10[25 µM]
COc1cc(OC)cc(C(=O)OCC(=O)c2cc(C)n(CC3CCCO3)c2C)c1 (stereo not drawn),-27
CC1=CC(C)(C)N=C(Nc2nc(C)c3cc(C)cc(C)c3n2)N1,48*
O=C(Nc1cccc(S(=O)(=O)N2CCCCC2)c1)c1cccs1,8
COc1ccc(S(=O)(=O)Nc2ccc3c(c2)C(=O)N([C@H](C)CO)C[C@H](C)[C@H](CN(C)C(=O)Nc2ccccc2)OCCCC[C@H](C)O3)cc1,25
O=C(C[C@@H]1CC[C@@H]2[C@H](COC[C@H](O)CN2Cc2cc(F)ccc2F)O1)NCc1ccc(Oc2ccccc2)cc1,63*[25 µM]
SMILES,CD40 NFkB inh
COc1ccc2c3c([nH]c2c1)[C@H](CO)N(Cc1ccc(Cl)cc1)CC31CN(S(C)(=O)=O)C1,14[25 µM]
CC(C)[C@@H](C)NC(=O)N(C)C[C@H]1OCc2ccccc2-c2c(n(C)c3ccccc23)C(=O)N([C@H](C)CO)C[C@H]1C,1
CC1CC(C)(C)Nc2ccc(N=O)cc21 (stereo not drawn),23
C[C@@H]1CN([C@H](C)CO)C(=O)c2c(c3ccccc3n2C)-c2ccccc2CO[C@H]1CN(C)Cc1ccccc1C(F)(F)F,45[25 µM]
C[C@H]1CN([C@@H](C)CO)C(=O)c2c(c3ccccc3n2C)-c2ccccc2CO[C@@H]1CN(C)S(=O)(=O)c1cccc(F)c1,5
C[C@@H]1CN([C@@H](C)CO)C(=O)c2c(c3ccccc3n2C)-c2ccccc2CO[C@@H]1CN(C)C(=O)Cc1ccccc1,3
CC(C)(C)c1ccc(C(=O)N2CCCC2c2cccs2)cc1 (stereo not drawn),-4
COc1cccc(CN(C)C(=O)C23CC4CC(CC(NC(C)=O)(C4)C2)C3)c1OC,5
Cc1ccc(S(=O)(=O)Nc2ccc3c(c2)C(=O)N([C@@H](C)CO)C[C@@H](C)[C@@H](CN(C)Cc2ccc4c(c2)OCO4)OCCCC[C@H](C)O3)cc1,13
Cc1cc(C)c2c(c1)SC1=NC(c3ccccc3)(C(F)(F)F)NC(=O)N12 (stereo not drawn),50*
CN(C)c1ccc(NC(=O)c2cnsn2)cc1,65*
CCOC(=O)c1cc2c(ccn2C)n1Cc1ccc(Cl)cc1,10
O=C1c2ccccc2C(=O)C1c1ccc2ccccc2n1,52*
COc1ccc(S(=O)(=O)N2CCC(C(=O)Nc3cc(Cl)ccc3N3CCOCC3)CC2)cc1OC,-2
C[C@H](CO)N1C[C@H](C)[C@@H](CN(C)Cc2ccc(C(F)(F)F)cc2)Oc2c(NC(=O)c3nc4ccccc4s3)cccc2C1=O,14[25 µM]
CC(C)CC#Cc1ccc([C@H]2[C@H]3CN(C(=O)c4ccccn4)CC(=O)N3[C@H]2CO)cc1,6[25 µM]
COc1ccc(OCC(=O)c2c(O)c3ccccc3oc2=O)cc1,-1
COc1ccc(Cl)cc1NC(=O)CSc1nc2[nH]ncc2c(=O)[nH]1,-13
Cc1cccc(OCC(=O)OC(C)C(=O)Nc2ccc(Cl)cn2)c1 (stereo not drawn),8
CO[C@H](CN(C)C(=O)c1cnccn1)[C@H](C)CN([C@H](C)CO)S(=O)(=O)c1ccccc1,8[25 µM]
N#C[C@H]1[C@H](c2ccc(C#Cc3ccc(F)cc3)cc2)[C@H](CO)N1C(=O)C1CCC1,28[25 µM]
CC(=O)c1cccc(NC(=O)Nc2ccc3c(c2)OCO3)c1,-40
COc1ccc(OC)c(-c2oc3ccccc3c(=O)c2O)c1,-75
CC(C)OCCCNC(=O)c1ccncc1,9
COc1ccccc1NC(=O)N(C)C[C@@H]1OCc2ccccc2-c2c(n(C)c3ccccc23)C(=O)N([C@H](C)CO)C[C@H]1C,6
SMILES,CD40 NFkB inh
Cc1nc2ccccc2c(=O)n1CCN1CCOCC1,-4
COc1ccc2[nH]c(=O)c3c(c2c1)OC(C)(C)C=C3,38*
Clc1ccccc1/C=C/c1nc(-c2ccccn2)no1,96*
CCS(=O)(=O)N(C)C[C@H]1OCc2ccccc2-c2c(n(C)c3ccccc23)C(=O)N([C@H](C)CO)C[C@H]1C,-11
N#C[C@H]1[C@H](c2ccc(-c3cncnc3)cc2)[C@@H](CO)N1C(=O)CN1CCOCC1,2[25 µM]
Cc1nc(-c2ccc3c(c2)OCCO3)cs1,-73
N#CC1(NC(=O)COC(=O)c2cc([N+](=O)[O-])ccc2N2CCCC2)CCCCC1,44*
COCC(C)n1c(C)cc(C(=O)COc2ccc(N(C)S(=O)(=O)c3ccc(NC(C)=O)cc3)cc2)c1C (stereo not drawn),-7
CCSc1nc2c([nH]1)c(=O)n(C)c(=S)n2C,0
O=C(OCCOc1ccc(Br)cc1)c1ccc(Cl)c(S(=O)(=O)N2CCOCC2)c1,4
O=C1C=CC(=O)N1CCCCCCCCCCN1C(=O)C=CC1=O,110*
Cc1nonc1C(=O)N/N=C/c1ccc([N+](=O)[O-])o1,-6
O=C(/C=C/c1ccccc1)CC(O)(c1ccccc1)C(F)(F)F (stereo not drawn),22
CO[C@@H](CN(C)CC1CCOCC1)[C@@H](C)CN(C(=O)Nc1ccc(F)cc1)[C@@H](C)CO,-14[25 µM]
CN1CCN(C(=O)[C@@H]2[C@@H](CO)[C@@H]3Cn4c(cccc4=O)[C@H]2N3Cc2ccncc2)CC1,2[25 µM]
N#Cc1cccc(-c2ccc(C3[C@@H]4CN(S(=O)(=O)c5cccc(Cl)c5)C[C@H]3N4)cc2)c1 (stereo partly drawn),-3[25 µM]

# From PubChem
